Some test systems named below: HCT-15 colon; HT29 colon; SNB-75 CNS; SNB-19 CNS; U251 CNS; PC-3 prostate; SK-MEL-5 melanoma; UACC-62 melanoma; LOX IMVI melanoma; SK-MEL-28 melanoma.
What all share (assay): NCI-60 one-dose screen, 48 h (100 = growth as untreated, 0 = no growth, -100 = all killed)
What all share (settings): 10 µM unless noted

The panel holds about 83,000 compounds, 20% with a hit somewhere; the sample as a whole holds those more often.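 Assay: single dose, 48 h. Readout: percent growth (0 = no net growth; negative = cell death). Active: <10.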 Values without a mark were called inactive. Activity calls are given as the source filed them.

Take `CC(=O)Nc1cc(C(c2ccccc2)c2ccccc2)cc(C(c2ccccc2)c2ccccc2)c1C`: the growth is 50.5% in the experiment with HCT-15 colon; 47.8% in the experiment on HT29 colon; 34.2% in the experiment with SNB-75 CNS; 71.4% with SNB-19 CNS; 46.8% with U251 CNS; 15.4% with PC-3 prostate. For the same compound, the growth in the experiment with SK-MEL-5 melanoma is 45.6%; in the experiment with UACC-62 melanoma, 50%; in the experiment with LOX IMVI melanoma it was 53%; with SK-MEL-28 melanoma, 56.8%.
Regarding `O=c1c2c(=NCCCN3CCCC3)cc3c(=O)n(CCCN4CCCC4)c(=O)c4c(NCCCN5CCCC5)cc(c(O)n1CCCN1CCCC1)c2c4-3`, the growth in the experiment with HCT-15 colon was 12.9%; with HT29 colon, -7.75% (active); in the experiment with SNB-75 CNS, -83.1% (active); in the experiment with SNB-19 CNS, 7.13% (active); in the experiment on U251 CNS, 1.98% (active); with PC-3 prostate, 11.7%. Further, the growth in the experiment on SK-MEL-5 melanoma is -66% (active); with UACC-62 melanoma, -52.2% (active); in the experiment with LOX IMVI melanoma it was -7.8% (active); in the experiment on SK-MEL-28 melanoma, -42.3% (active).
In the case of `O=C(Oc1cccc2ccccc12)c1ccccc1C(=O)c1ccccc1`, the growth with HCT-15 colon was 93.2%; in the experiment with HT29 colon, 59.5%; in the experiment on SNB-75 CNS it was 98.1%; in the experiment on SNB-19 CNS it was 101%; in the experiment on U251 CNS, 79.5%; in the experiment on PC-3 prostate, 47.6%. In addition, the growth is 96.6% with SK-MEL-5 melanoma, 96.6% in the experiment with UACC-62 melanoma, 72.3% in the experiment on LOX IMVI melanoma and 119% in the experiment on SK-MEL-28 melanoma.
With `Cc1cc2ccccn2c1C(=O)c1ccc(C(=O)c2ccccc2)cc1`, the growth in the experiment with HCT-15 colon is 85.5%; in the experiment on HT29 colon, 82%; with SNB-75 CNS, 93.5%; in the experiment with SNB-19 CNS it was 86.1%; in the experiment on U251 CNS, 86.2%; in the experiment with PC-3 prostate, 85.2%. Besides, the growth with SK-MEL-5 melanoma was 98.4%; in the experiment on UACC-62 melanoma it was 75.1%; in the experiment with LOX IMVI melanoma it was 92.1%; with SK-MEL-28 melanoma, 89.7%.
Turning to `CCC(C)C1NC(=O)C(CCNCS(=O)(=O)O)NC(=O)C(NC(=O)C(CCNCS(=O)(=O)O)NC(=O)C(NC(=O)C(CCNCS(=O)(=O)O)NC(=O)CCCCC(C)C)C(C)O)CCNC(=O)C(C(C)O)NC(=O)C(CCNCS(=O)(=O)O)NC(=O)C(CCNCS(=O)(=O)O)NC(=O)C(C(C)CC)NC1=O` (stereo not given), the growth was 99.6% in the experiment with HCT-15 colon; 17.3% in the experiment on HT29 colon; 48.5% in the experiment with SNB-75 CNS; 54.9% in the experiment on SNB-19 CNS; 33.3% in the experiment on U251 CNS; 61.6% in the experiment on PC-3 prostate. For the same compound, the growth is 4.4% (active) in the experiment on SK-MEL-5 melanoma, 47.5% in the experiment with UACC-62 melanoma, 48.8% with LOX IMVI melanoma and 49.8% in the experiment with SK-MEL-28 melanoma.
As for `CCCc1n(Cc2ccc3ccccc3c2)cc[n+]1Cc1ccc2ccccc2c1`, the growth with HCT-15 colon is 53.8%; with HT29 colon, -22.5% (active); in the experiment with SNB-75 CNS, -13.9% (active); in the experiment on SNB-19 CNS, -7.08% (active); in the experiment on U251 CNS it was 0.776% (active); with PC-3 prostate, -2.89% (active). The growth in the experiment with SK-MEL-5 melanoma is -98.1% (active); in the experiment with UACC-62 melanoma, -67.2% (active); with LOX IMVI melanoma, -84.3% (active); in the experiment on SK-MEL-28 melanoma, -40.3% (active).
As to `CC(=O)N1N=C(c2ccc3c(c2)OCO3)CC1c1c(C)nn(-c2ccccc2)c1N(C)Cc1ccccc1` (stereo not given), the growth in the experiment on HCT-15 colon is 79.2%; with HT29 colon, 49.8%; with SNB-75 CNS it was 78.7%; in the experiment with SNB-19 CNS, 64.8%; in the experiment on U251 CNS it was 72.3%; in the experiment with PC-3 prostate it was 34.3%. The growth with SK-MEL-5 melanoma is 79.8%; in the experiment on UACC-62 melanoma, 49.5%; in the experiment with LOX IMVI melanoma it was 86.5%; in the experiment with SK-MEL-28 melanoma, 93.3%.
`COc1cccc(-c2nc(-c3ccc(N)cc3)co2)c1`: the growth is 89.8% with HCT-15 colon; 87.2% in the experiment on HT29 colon; 116% in the experiment on SNB-75 CNS; 113% in the experiment with SNB-19 CNS; 92.2% in the experiment with U251 CNS; 98.2% with PC-3 prostate. For the same compound, the growth with SK-MEL-5 melanoma is 85.9%; with UACC-62 melanoma, 90.3%; with LOX IMVI melanoma, 97%; in the experiment on SK-MEL-28 melanoma, 111%.
Turning to `NS(=O)(=O)c1ccc(N2CC(c3nc4ccccc4[nH]3)CC2=O)cc1` (stereo not given), the growth with HCT-15 colon is 107%; in the experiment on HT29 colon, 97.8%; in the experiment on SNB-75 CNS, 67.9%; in the experiment with SNB-19 CNS it was 101%; in the experiment with U251 CNS, 99.7%; in the experiment with PC-3 prostate, 90.8%. Besides, the growth in the experiment with SK-MEL-5 melanoma was 99.8%; with UACC-62 melanoma, 97.4%; with LOX IMVI melanoma it was 94.2%; with SK-MEL-28 melanoma, 103%.
On to `O=C1C(=O)c2c(nc3ccc(Cl)cn23)-c2ccccc21`, for which the growth in the experiment with HCT-15 colon was -100% (active); with HT29 colon it was -84.8% (active); with SNB-75 CNS, -87.7% (active); in the experiment with SNB-19 CNS, -100% (active); in the experiment with U251 CNS it was -100% (active); with PC-3 prostate, -86.6% (active). Moreover, the growth with SK-MEL-5 melanoma, in the experiment on UACC-62 melanoma, in the experiment on LOX IMVI melanoma and in the experiment with SK-MEL-28 melanoma was -100% (active) each time.
Regarding `CC(=O)OCC(=O)[C@@]1(O)CC[C@H]2[C@@H]3CCC4=CC(=O)CC[C@]4(C)[C@@]3(F)[C@@H](O)C[C@@]21C`, the growth in the experiment with HCT-15 colon was 105%; with HT29 colon, 114%; in the experiment on SNB-75 CNS, 113%; in the experiment on SNB-19 CNS, 107%; in the experiment on U251 CNS it was 111%; in the experiment with PC-3 prostate, 93.7%. The growth in the experiment with SK-MEL-5 melanoma is 94.8%; with UACC-62 melanoma, 97.3%; with LOX IMVI melanoma, 96.6%; with SK-MEL-28 melanoma, 112%.
In the case of `CN[C@@H]1C(OC2[C@H](O[C@H]3[C@H](O)[C@@H](O)[C@H](N=C(N)N)[C@@H](O)[C@@H]3N=C(N)N)OC(C)[C@]2(O)CO)OC(CO)C(O)C1O` (stereo not given in full), the growth with HCT-15 colon is 112%; in the experiment with HT29 colon, 98.5%; in the experiment on SNB-75 CNS, 103%; in the experiment on SNB-19 CNS, 113%; in the experiment on U251 CNS, 103%; in the experiment on PC-3 prostate it was 108%. In addition, the growth was 105% with SK-MEL-5 melanoma, 114% in the experiment with UACC-62 melanoma, 104% in the experiment on LOX IMVI melanoma and 104% with SK-MEL-28 melanoma.
As for `COc1cc2c(cc1OC)C(CC1(O)CCCCC1)N(S(=O)(=O)c1ccc(C)cc1)CC2` (stereo not given), the growth is 22.7% [100 µM] in the experiment with HCT-15 colon; 21.1% [100 µM] in the experiment on HT29 colon; 40.8% [100 µM] in the experiment with SNB-75 CNS; 48.9% [100 µM] in the experiment on SNB-19 CNS; 34.1% [100 µM] in the experiment on U251 CNS; 2.56% [100 µM] (active) with PC-3 prostate. Besides, the growth with SK-MEL-5 melanoma is 18.7% [100 µM]; in the experiment on UACC-62 melanoma, 27.4% [100 µM]; in the experiment on LOX IMVI melanoma it was 29.3% [100 µM]; in the experiment on SK-MEL-28 melanoma, 55% [100 µM].

The record behind these values is PubChem BioAssay (NCI).
